The list is not random: actives were taken first. Their share in the collection is about 2.8%.
TRPM1 prom inh: inhibitors of MITF-dependent TRPM1 promoter reporter, primary screen, cell-based, SK-MEL-5, single point, luciferase; SK-MEL-5 TRPM1 promoter luciferase, 24 h; inhibition, % at 12.5 µM; 330,000 tested, 0.83% active; AID 488899, 2010;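 active means mean inhibition across replicates of 60% or more, whatever share of single replicates reaches that level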
KKLEB tox: cytotoxicity in KKLEB CF airway cells, primary screen, cytotoxicity control for CF NF-kB inhibitor project, cell-based, uHTS, fluorescence assay plates | 360,000 tested, 0.36% active | KKLEB CF airway cells viability, ATPlite luminescence, overnight; active compounds read low; cells stimulated with P. aeruginosa culture filtrate | activity change (cytotoxicity), % at 5 µM;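 active means corrected activity change at or below -50% at 5 µM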
Peg3 prom inh: Peg3 promoter-driven luciferase inhibitors, primary screen, cell-based, HeLa, luciferase luminescence; HeLa PEG-Prom luciferase reporter, overnight; inhibition, % at 20 µM; 360,000 tested, 1.7% active; AID 588405, 2011;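 active means inhibition of at least 50% at 20 µM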
HIF-2a inh: HIF-2a reporter inhibitors, primary screen, luminescence, 786-0 RCC cells | 786-0 RCC cells HIF-2a reporter, luciferase luminescence, overnight | inhibition, % at 18.8 µM | 360,000 tested, 0.72% active;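 active means inhibition of the luminescence signal of 40% or more relative to plate controls, in a single-dose primary screen at 18.75 µM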
CF NFkB inh: inhibitors of PAF-induced NF-kB signaling, primary screen, cell-based, GFP fluorescence, uHTS. 360,000 tested, 0.86% active. inhibition, % at 5 µM. KKLEB NF-kB-GFP reporter, GFP fluorescence overnight;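 active means at least 50% inhibition at 5 µM, scaled per plate between neutral and stimulator controls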;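 further: PAF is a Pseudomonas aeruginosa culture filtrate used as stimulus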
B2AR ag: beta2AR agonists driving receptor internalization, primary screen, cell-based, FAP fluorogen, flow cytometry; Beta-2 adrenergic receptor (Homo sapiens), P07550; Am2.2-beta2AR cells; response, % (no concentration beside the values); 340,000 tested, 0.43% active;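 active means response above a set limit, near 3 SD of response in nonfluorescent compounds, cut at about 42% in these data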
Target sequence (P07550 whole entry, looked up): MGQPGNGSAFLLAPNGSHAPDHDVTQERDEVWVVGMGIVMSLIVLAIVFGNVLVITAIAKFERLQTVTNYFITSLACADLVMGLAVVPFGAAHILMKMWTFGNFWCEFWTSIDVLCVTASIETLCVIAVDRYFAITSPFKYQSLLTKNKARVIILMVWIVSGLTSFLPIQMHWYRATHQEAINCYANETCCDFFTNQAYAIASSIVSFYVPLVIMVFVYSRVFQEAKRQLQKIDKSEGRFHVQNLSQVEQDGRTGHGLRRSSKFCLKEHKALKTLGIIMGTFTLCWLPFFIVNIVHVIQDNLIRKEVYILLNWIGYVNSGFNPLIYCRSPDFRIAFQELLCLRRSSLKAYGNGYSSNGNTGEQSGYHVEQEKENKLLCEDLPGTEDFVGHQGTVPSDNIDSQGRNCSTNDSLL
Hits are given with their value; . = inactive; ? = inconclusive; / = not tested or not shown.

SMILES	TRPM1 prom inh	KKLEB tox	Peg3 prom inh	HIF-2a inh	CF NFkB inh	B2AR ag
COC(=O)c1[nH]c2ccc(Cl)cc2c1NC(=O)CCN1CCN(C2CCCCC2)CC1	.	.	.	.	.	.
COc1ccc(-c2ccc(CN3C(CC(C)C)C(=O)N(Cc4cn(CCC5OCCCO5)nn4)CCS3(=O)=O)cc2)cc1OC (stereo unspecified)	/	.	.	.	.	/
O=C(CCN1C(=O)/C(=C/c2ccc(F)cc2)SC1=S)NCCc1ccc(O)cc1	.	.	83	.	.	.
CC(=O)C1=CCC(c2ccc(Cl)cc2)N(S(=O)(=O)c2ccc(C)cc2)C1 (stereo unspecified)	/	.	.	.	.	/
COc1ccc(C(=O)c2c(C(F)(F)F)oc3c2C(=O)c2ccccc2C3=O)cc1OC	89.6	-64.8	89.3	.	87.7	.
CCCNC(=O)C1(C)CCN(C(=O)c2c(F)ccc(C)c2F)C1 (stereo unspecified)	/	.	.	.	.	/
CCCCC(=O)O[C@H]1CC[C@H]2[C@@H]3CCc4cc(O)ccc4[C@H]3CC[C@]12C	.	.	.	.	.	43
N/C(=N\OC(=O)c1cc([N+](=O)[O-])ccc1Cl)c1cccnc1	.	.	62	.	.	.
C[C@@H]1CN([C@H](C)CO)C(=O)CCCn2cc(nn2)CO[C@H]1CN(C)C(=O)Nc1ccc2c(c1)OCCO2	/	.	.	.	.	/
O=C(NC(c1ccc(Cl)cc1)c1cccnc1)C1CCN(CCOc2ccc(Cl)cc2Cl)CC1 (stereo unspecified)	/	.	63	.	.	/
O=C(/C=C/c1ccc(Br)cc1)c1ccco1	.	.	90	.	.	.
COc1cc2nc(CN(C)Cc3ccc(Cl)cc3)[nH]c(=O)c2cc1OC	.	.	.	.	.	.
OC(c1ccc(Cl)c(F)c1)c1ncc(-c2cccc(C(F)(F)F)c2)[nH]1 (stereo unspecified)	/	.	.	.	.	/
COc1ccccc1N1CCN(CC(=O)Nc2cc(C)nn2-c2nc(C)cc(C)n2)CC1	.	.	52	.	.	.
CN(Cc1cn(Cc2ccccc2)nn1)C1CN(Cc2cn(Cc3ccccc3)nn2)S(=O)(=O)C1 (stereo unspecified)	/	/	/	.	/	/
C=CCn1c(SCC(=O)Nc2sccc2C(N)=O)nc2ccccc2c1=O	.	.	.	.	.	.
CC1(C(=O)NS(=O)(=O)C2CC2)CCN(C(=O)c2c(F)cccc2F)C1 (stereo unspecified)	/	.	.	.	.	/
COC(CNC(=O)c1cccnc1)OC	.	.	.	.	.	.
CCCCCCCCN1C(=O)[C@H](CC(=O)NCc2ccc(C)o2)C[C@@]2(C(=O)OCC)CCC=C12	/	/	/	.	/	/
NNC(=O)c1ccc(N2CCc3ccccc32)c([N+](=O)[O-])c1	.	.	.	.	.	.
C[C@H]1CN(Cc2ccccc2)C(=O)[C@@H]1CC(=O)Nc1ccccc1	/	.	.	.	.	/
COC(=O)c1ccc(C(=O)N(Cc2ccccc2)c2ccccc2)cc1	.	.	.	.	.	.
CN(C)c1ccc(/C=N/NC(=S)NCc2ccco2)cc1	.	.	.	.	.	.
Cc1cc(C(C#N)c2ccc(Cl)cc2)c(Cl)cc1NC(=O)c1cc(I)cc(I)c1O (stereo unspecified)	.	.	.	.	62	.
CC(C)NC(=O)C1(C)CCN1Cc1cccc(Cl)c1 (stereo unspecified)	/	.	.	.	.	/
SMILES	TRPM1 prom inh	KKLEB tox	Peg3 prom inh	HIF-2a inh	CF NFkB inh	B2AR ag
Cc1noc(C)c1Cn1c(C)c(C(=O)NCc2ccc3c(c2)OCCO3)sc1=O	/	.	.	.	.	/
COc1ccc(NS(=O)(=O)c2cccc(C(=O)N3CCCC3)c2)cc1	.	.	58	.	.	.
C=CCn1c(SC(F)F)nc2scc(-c3ccco3)c2c1=O	.	.	74	.	.	.
CN1CCN(c2nc(-c3ccccc3)c3cc(Cl)ccc3n2)CC1	.	.	.	.	.	.
CCOC(=O)COc1ccccc1/C=C\[N+](=O)[O-]	97	.	110	92	81	51
CCc1nc2c(OCC(=O)c3ccc(F)cc3)cccn2c1N(C)C(=O)c1ccccc1F	/	.	.	.	.	/
O=C(Nc1ccc(Cl)cc1Cl)c1ccc2c(c1)OCCO2	.	.	.	.	.	.
CC(C)(C)C(=O)NC(=S)NNC(=O)c1ccc(-c2ccccc2)cc1	?	.	.	.	55.7	.
C#CCOCCOCCOCCNc1nc(N2CCN(C(=O)CCCCCCCCCCNC(=O)Cn3cc(CCCCCN)nn3)CC2)nc(N2CCN(C(=O)CCCCCCCCCCNC(=O)Cn3cc(C[C@@H](C)O)nn3)CC2)n1	.	.	.	.	.	72
C[C@H]1CN([C@@H](C)CO)S(=O)(=O)c2ccc(C#Cc3cccnc3)cc2O[C@@H]1CN(C)C(=O)Nc1ccc2c(c1)OCO2	/	.	.	.	.	/
CCN1CCN(c2ccc(NC(=O)CCc3c(C)nc4c(-c5ccccc5)c(C)nn4c3C)cc2)CC1	.	.	70	.	.	.
Nc1nnc(-c2cc3ccccc3oc2=O)s1	.	.	.	.	.	.
COC(=O)c1ccc(-n2c(C)cc(C(=O)CCl)c2C)cc1	87	.	82	.	.	.
COc1cccc(Cn2c3ccc(NC(=O)Cc4ccccc4C)cc3c(=O)n2C)c1	/	.	.	.	.	/
CCc1ccc(OCC(=O)NC(NC(=S)Nc2ccc(Cl)cc2)C(Cl)(Cl)Cl)cc1 (stereo unspecified)	.	.	52	.	.	.
O=C(NCCc1ccccc1)c1c[nH]c2ccccc2c1=O	/	.	.	.	.	/
CCN1C(=O)N2C[C@H]3CON(C)[C@H]3C[C@H]2c2ccccc21	/	.	.	.	.	/
Cc1ccc(S(=O)(=O)NC2=C(N3CCN(Cc4ccccc4)CC3)C(=O)c3ccccc3C2=O)cc1	.	.	.	.	.	53
Cc1ccc(NC(=O)C(=O)NCc2ccc(/C=C(/C#N)C(=O)NCc3cccnc3)o2)cc1	.	.	.	.	.	.
O=C(Oc1ccc(Br)cc1C(=O)/C=C/c1ccccc1F)c1ccco1	.	.	50	.	.	58
Cc1nn2c(N3CCOCC3)cc(C(C)(C)C)nc2c1-c1ccccc1	.	.	.	.	.	.
O=C(/C=C/Nc1ccc(F)cc1F)c1ccco1	.	-58	.	.	.	.
CCCCOCCCNC(=O)C[C@@H]1C[C@@]2(C(=O)OC)CCCCC=C2N(Cc2ccco2)C1=O	/	/	/	.	/	/
COc1cc(-c2cnc3c(NC=O)cc(-c4ccsc4)cn23)cc(OC)c1OC	/	.	76	.	.	/
CCN1CCN(c2cc3c(cc2F)c(=O)c(S(=O)(=O)c2ccccc2)cn3C)CC1	.	.	.	.	.	.
